Hits are enriched below; roughly 6.7% of the tested compounds scored in any of these assays.
C diff growth: C. difficile growth inhibitors, primary screen, HTS | Clostridium difficile clinical isolate growth, OD600, 24 h; active compounds read low | AID 1259249, 2017 | growth activity, negative = inhibition, % at 16 µg/mL (by protocol) | 0.25% of 86,000 active;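 active = mean growth activity at or below -80% and every replicate also at or below -80%; inconclusive = mean at or below -80% but some replicate above -80%; inactive = mean growth activity above -80%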;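 note: 0% = DMSO wells and -100% = levofloxacin 16 µg/mL wells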
T cruzi growth-1: T. cruzi intracellular proliferation inhibitors, primary screen, cell-based, beta-gal Tulahuen parasites, NIH3T3 host, luminescence | 5.9% of 77,000 active | AID 624255, 2012 | T. cruzi beta-gal in NIH3T3, GalScreen luminescence, 90 h | inhibition, % at 8.34 µM;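 active = mean inhibition above about 93%, with at least 55% of replicates each passing it, limit read from the data, passing the limit was not always enough; inconclusive = only one of those two conditions holds; inactive = neither condition holds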
Pf Dd2 inh: P. falciparum Dd2 growth inhibitors, primary screen, SYBR Green fluorescence, single dose replicates; 72 h; active compounds read low; activity change, % at 10 µM; 2.3% of 94,000 active; in the data active = activity change below about -80%; inconclusive = no clear call, values can overlap the other calls
T cruzi growth-2: T. cruzi intracellular proliferation inhibitors, confirmation, cell-based, NIH3T3 host, beta-gal parasite, luminescence, cherry-pick | shares compounds with T cruzi growth-1 | T. cruzi beta-gal in NIH3T3, GalScreen luminescence, 90 h | inhibition, % at 8.35 µM | 72% of 5,600 active;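 active = mean replicate inhibition above about 95% and at least 55% of replicates individually reaching it, limit read from the data; inconclusive = only one of the two criteria is met; inactive = neither criterion is met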
T cruzi growth-3: inhibitors of intracellular T. cruzi replication, confirmation, NIH3T3 host cells, beta-gal parasites, cherry-pick, set 2; T. cruzi beta-gal in NIH3T3, GalScreen luminescence, 90 h; shares compounds with T cruzi growth-1; 21% of 5,600 active; AID 651740, 2012; inhibition, % at 2.09 µM;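 active = mean inhibition above about 95%, with at least 55% of replicates also reaching it, limit read from the data; inconclusive = meets just one of the two conditions; inactive = meets neither condition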;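 note: plate controls were neutral control median for no effect and positive control median for full effect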
NIH3T3 tox: cytotoxicity in mouse NIH/3T3 fibroblasts, confirmation, cytotoxicity control for T. cruzi proliferation inhibitor project, cell-based, cherry-pick, single point. shares compounds with T cruzi growth-1. NIH/3T3 viability, CellTiter-Glo ATP luminescence, 90 h. cytotoxicity (signal decrease), % at 8.35 µM. 14% of 5,600 active. AID 651742, 2012;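 active = mean signal decrease across replicates above about 35% based on untreated-well scatter, with enough replicates individually passing, limit read from the data; inconclusive = no rule stated though some were filed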;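 note: 0% = median of neutral control wells and 100% = median of positive control wells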
NIH3T3 tox 2: NIH/3T3 fibroblast cytotoxicity, confirmation, cytotoxicity control, cell-based, cherry-pick, single point, set 2; shares compounds with T cruzi growth-1; NIH/3T3 viability, CellTiter-Glo ATP luminescence, 90 h; inhibition, % at 24.9 µM; 56% of 5,600 active;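 active = mean loss of cell viability signal at or above a set limit, and enough replicates individually reaching it; inconclusive = meets only the mean limit or only the replicate share; inactive = meets neither condition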;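 note: 0% = median of neutral control wells and 100% = median of positive control wells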
Starred values were filed as active, the others as inactive; ! = not confirmed by another sample.

Screening CS(=O)(=O)Nc1ccc2c(c1)[C@@H]1C[C@H](CC(=O)NCc3cccnc3)O[C@H](CO)[C@@H]1O2 returned C diff growth -2 and Pf Dd2 inh 14.
Cc1ccccc1S(=O)(=O)N1CCCCN2[C@@H](CO)[C@H](c3ccc(-c4cncnc4)cc3)[C@@H]2C1 was read as C diff growth -1, T cruzi growth-1 117*, Pf Dd2 inh -28, T cruzi growth-2 73, T cruzi growth-3 22, NIH3T3 tox 11 and NIH3T3 tox 2 inconclusive.
For Cc1ccc(S(=O)(=O)N(C)C[C@H]2OCCCC[C@H](C)Oc3ccc(NC(=O)NC(C)C)cc3C(=O)N([C@@H](C)CO)C[C@H]2C)cc1 the results were C diff growth -4, T cruzi growth-1 10 and Pf Dd2 inh -63.
C[C@@H]1CN([C@@H](C)CO)C(=O)Cc2cc(NC(=O)Nc3cccc4ccccc34)ccc2O[C@H]1CN(C)Cc1ccncc1 was read as C diff growth -6, T cruzi growth-1 84 and Pf Dd2 inh -5.
For C[C@H]1CN([C@@H](C)CO)C(=O)Cc2cc(N(C)C)ccc2O[C@@H]1CN(C)Cc1ccc(Oc2ccccc2)cc1 the results were C diff growth 2, T cruzi growth-1 115*, Pf Dd2 inh -10, T cruzi growth-2 104*, T cruzi growth-3 48, NIH3T3 tox -10 and NIH3T3 tox 2 77*.
COc1ccc(CN(C)C[C@@H]2Oc3ccc(NC(=O)Cn4cnnn4)cc3CC(=O)N([C@H](C)CO)C[C@@H]2C)cc1 was read as C diff growth 0, T cruzi growth-1 9 and Pf Dd2 inh -3.
`C[C@@H]1CN([C@H](C)CO)S(=O)(=O)c2ccc(C#Cc3ccccn3)cc2O[C@@H]1CN(C)Cc1ccc(F)cc1` gave C diff growth -1, T cruzi growth-1 116*, Pf Dd2 inh -24, T cruzi growth-2 105*, T cruzi growth-3 64, NIH3T3 tox 11 and NIH3T3 tox 2 24*.
Screening C[C@H]1CN([C@@H](C)CO)C(=O)CCCn2cc(nn2)CO[C@@H]1CN(C)Cc1ccc(Cl)c(Cl)c1 returned C diff growth 0, T cruzi growth-1 -65 and Pf Dd2 inh 20.
CO[C@@H]1CN(C)C(=O)c2ccc(NC(=O)NC(C)C)cc2OC[C@H](C)N(C)C[C@H]1C was read as T cruzi growth-1 -45 and Pf Dd2 inh 36.
For N#C[C@@H]1[C@@H](c2ccccc2)[C@@H](CO)N1S(=O)(=O)c1ccc(-c2ccccc2)cc1 the results were C diff growth 18, T cruzi growth-1 103*, Pf Dd2 inh 48, T cruzi growth-2 100*, T cruzi growth-3 26, NIH3T3 tox 17 and NIH3T3 tox 2 20.
C[C@H](NC(=O)C[C@@H]1CC[C@@H]2[C@@H](COc3ccc(NS(=O)(=O)c4ccc(Cl)cc4)cc3C(=O)N2C)O1)c1ccccc1 was read as C diff growth 4, T cruzi growth-1 30 and Pf Dd2 inh 15.
Screening O=C([C@H]1[C@H](CO)[C@H]2Cn3c(cccc3=O)[C@H]2N1C(=O)CC1CC1)N1CCc2ccccc2C1 returned C diff growth 0, T cruzi growth-1 32 and Pf Dd2 inh 11.
Screening C[C@H]1CCCCO[C@@H](CN(C)Cc2ccc3c(c2)OCO3)[C@@H](C)CN([C@@H](C)CO)C(=O)c2cc(NC(=O)Nc3ccc4c(c3)OCO4)ccc2O1 returned T cruzi growth-1 80 and Pf Dd2 inh -79.
For CNC[C@H]1OCCCC[C@H](C)Oc2ccc(NS(=O)(=O)c3cn(C)cn3)cc2C(=O)N([C@H](C)CO)C[C@@H]1C the results were C diff growth 6, T cruzi growth-1 27 and Pf Dd2 inh 29.
`CN1C(=O)c2cc(NC(=O)c3cccc(Cl)c3)ccc2OC[C@H]2O[C@@H](CC(=O)NC3CCCCC3)CC[C@@H]21` gave C diff growth 2 and Pf Dd2 inh 8.
Screening COc1ccc(-c2cn(CC[C@H]3CC[C@@H](NS(=O)(=O)c4ccccc4C)[C@@H](CO)O3)nn2)cc1 returned C diff growth 0, T cruzi growth-1 107*, Pf Dd2 inh -3, T cruzi growth-2 103*, T cruzi growth-3 79, NIH3T3 tox -1 and NIH3T3 tox 2 -1.
For C[C@H]1CN([C@@H](C)CO)C(=O)c2cccc(NC(=O)c3ccncc3)c2O[C@H]1CN(C)Cc1ccc(-c2ccccc2)cc1 the results were C diff growth 0, T cruzi growth-1 107 and Pf Dd2 inh -38.
For Cc1noc(C)c1S(=O)(=O)N(C)C[C@@H]1OCCCC[C@@H](C)Oc2ccc(NC(=O)Nc3ccccc3)cc2C(=O)N([C@@H](C)CO)C[C@H]1C the results were C diff growth 5 and Pf Dd2 inh -24.
`O=C(NCc1ccc(F)cc1)[C@@H]1[C@@H](CO)[C@@H]2Cn3c(cccc3=O)[C@@H]2N1CCC(F)(F)F` gave C diff growth 6, T cruzi growth-1 143*, T cruzi growth-2 -1, T cruzi growth-3 -5, NIH3T3 tox 0 and NIH3T3 tox 2 1.
For COCCNC(=O)C[C@@H]1C[C@@H]2c3cc(NC(=O)Nc4ccc(C(F)(F)F)cc4)ccc3O[C@@H]2[C@H](CO)O1 the results were T cruzi growth-1 33 and Pf Dd2 inh -34.
Screening CO[C@H]1CN(C)C(=O)c2cc(NC(=O)Nc3ccccc3F)ccc2OC[C@H](C)N(CC2CC2)C[C@H]1C returned T cruzi growth-1 34 and Pf Dd2 inh 11.
O=C(N[C@H]1CC[C@@H](CCNS(=O)(=O)c2ccc(F)cc2)O[C@H]1CO)c1cccnc1 was read as T cruzi growth-1 -27 and Pf Dd2 inh 14.
`Cc1noc(C)c1S(=O)(=O)Nc1ccc2c(c1)C(=O)N([C@H](C)CO)C[C@H](C)[C@@H](CN(C)C(=O)Nc1ccc(C(F)(F)F)cc1)OCCCC[C@H](C)O2` gave C diff growth 4, T cruzi growth-1 114*, Pf Dd2 inh -39, T cruzi growth-2 101*, T cruzi growth-3 94, NIH3T3 tox 20 and NIH3T3 tox 2 inconclusive.

Compound activity from PubChem BioAssay.
